In PubChem BioAssay AID1159580 (chemical genetic matrix, 2015):
Several values for one entry are separate records, joined by “and”; a condition that tells them apart may be missing. Equal entries are not always repeated. In all, about 5,500 compounds went through this assay and about 2,000 (36%) were called active. Roughly 18% stayed inconclusive and do not appear here. Cut-off read from the data, not from the text of the source: active = normalized growth mostly below about 0.91 (no sharp cut-off); inconclusive = no clear call, values can overlap the other calls; inactive = mostly above about 0.92. The list shows a part of the results.

Experiment: chemical genetic growth profiling, strain panel (AID 1159580);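 note: tested at 20 µM; growth read once vehicle control cultures reached saturation at 30 °C; 1 = growth at the plate median or of vehicle wells; lower values mean less growth of the strain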
Details: S. cerevisiae deletion strains, growth OD

Measured: normalized growth

C[C@]12C=CC(=O)C=C1CCC1C2CC[C@]2(C)C(=O)CCC12 (stereo partly drawn)
inactive: locus YAL021C, strain ccr4, active compounds read low 0.97 | locus YAL026C, strain drs2, active compounds read low 0.983 | locus YAL030W, strain snc1, active compounds read low 0.976 | locus YBL061C, strain skt5, active compounds read low 0.971 | locus YBR009C, strain hhf1, active compounds read low 0.966 | locus YBR021W, strain FUR4, active compounds read low 0.986 | locus YBR023C, strain chs3, active compounds read low 0.979 | locus YBR171W, strain sec66, active compounds read low 0.987 | locus YBR229C, strain ROT2, active compounds read low 0.992 | locus YBR231C, strain swc5, active compounds read low 0.982 | locus YBR279W, strain paf1, active compounds read low 0.982 | locus YCL011C, strain gbp2, active compounds read low 0.988 | locus YCL016C, strain dcc1, active compounds read low 0.976 | locus YCL029C, strain bik1, active compounds read low 0.992 | locus YCL061C, strain MRC1, active compounds read low 0.972 | locus YCL069W, strain vba3, active compounds read low 0.981 | locus YCR088W, strain abp1, active compounds read low 0.98 | locus YDL005C, strain med2, active compounds read low 0.977 | locus YDL035C, strain GPR1, active compounds read low 1.03 | locus YDL040C, strain nat1, active compounds read low 0.985 | locus YDL074C, strain BRE1, active compounds read low 1.01 | locus YDL101C, strain DUN1, active compounds read low 1.01 | locus YDL134C, strain PPH21, active compounds read low 1.01 | locus YDL185W, strain tfp1, active compounds read low 1 | locus YDL192W, strain arf1, active compounds read low 0.981 | locus YDR001C, strain nth1, active compounds read low 0.984 | locus YDR069C, strain doa4, active compounds read low 0.978 | locus YDR101C, strain arx1, active compounds read low 0.981 | locus YDR137W, strain rgp1, active compounds read low 1.04 | locus YDR150W, strain NUM1, active compounds read low 1.01 | locus YDR159W, strain sac3, active compounds read low 0.928 | locus YDR162C, strain NBP2, active compounds read low 1.03 | locus YDR195W, strain ref2 0.935 | locus YDR297W, strain sur2, active compounds read low 0.972 | locus YDR318W, strain mcm21, active compounds read low 0.992 | locus YDR334W, strain swr1, active compounds read low 0.976 | locus YDR335W, strain msn5, active compounds read low 0.988 | locus YDR388W, active compounds read low 0.981 | locus YDR392W, strain spt3, active compounds read low 0.877 | locus YDR502C, strain sam2, active compounds read low 0.976 | locus YEL003W, strain gim4, active compounds read low 0.988 | locus YEL037C, strain rad23, active compounds read low 0.989 | locus YEL061C, strain CIN8 (second series), active compounds read low 0.988 | locus YEL061C, strain CIN8, active compounds read low 0.995 | locus YER015W, strain faa2, active compounds read low 0.981 | locus YER016W, strain bim1, active compounds read low 0.981 | locus YER110C, active compounds read low 0.984 | locus YER111C, strain swi4, active compounds read low 0.986 | locus YER155C, strain BEM2 (second series), active compounds read low 0.949 | locus YER155C, strain BEM2, active compounds read low 0.979 | locus YER167W, strain BCK2, active compounds read low 0.986 | locus YFR010W, strain ubp6, active compounds read low 0.988 | locus YGL078C, strain dbp3, active compounds read low 0.986 | locus YGL086W, strain mad1, active compounds read low 0.983 | locus YGL167C, strain pmr1, active compounds read low 0.976 | locus YGL173C, strain kem1, active compounds read low 0.98 | locus YGL227W, strain vid30, active compounds read low 0.984 | locus YGL240W, strain doc1, active compounds read low 0.926 | locus YGL248W, strain PDE1, active compounds read low 0.995 | locus YGL253W, strain hxk2, active compounds read low 0.987 | locus YGR078C, strain PAC10, active compounds read low 1.02 | locus YGR135W, strain pre9, active compounds read low 0.996 | locus YGR229C, strain SMI1, active compounds read low 1.07 | locus YGR252W, strain gcn5, active compounds read low 0.988 | locus YHR013C, strain ard1, active compounds read low 0.951 | locus YHR027C, strain rpn1, active compounds read low 0.99 | locus YHR030C, strain SLT2, active compounds read low 1.01 and 0.976 | locus YHR079C, strain IRE1 (second series), active compounds read low 0.987 | locus YHR079C, strain IRE1, active compounds read low 0.978 | locus YHR094C, strain hxt1, active compounds read low 0.981 | locus YHR129C, strain ARP1, active compounds read low 1 | locus YHR142W, strain chs7, active compounds read low 0.995 | locus YHR200W, strain rpn10, active compounds read low 0.976 | locus YIL066C, strain RNR3, active compounds read low 1.01 | locus YIL073C, strain SPO22, active compounds read low 1.04 | locus YIL125W, strain kgd1, active compounds read low 0.975 | locus YIR030C, strain dcg1, active compounds read low 0.992 | locus YJL092W, strain hpr5, active compounds read low 0.985 | locus YJL095W, strain BCK1 (second series), active compounds read low 0.98 | locus YJL095W, strain BCK1, active compounds read low 1 and 0.98 | locus YJL115W, strain asf1, active compounds read low 0.977 | locus YJL129C, strain trk1, active compounds read low 0.985 | locus YJL134W, strain LCB3, active compounds read low 1.01 | locus YJL154C, strain vps35, active compounds read low 0.998 | locus YJL164C, strain tpk1, active compounds read low 0.976 | locus YJL166W, strain qcr8, active compounds read low 0.957 | locus YJL168C, strain set2, active compounds read low 0.978 | locus YJL187C, strain SWE1 (second series), active compounds read low 1.02 | locus YJL187C, strain SWE1, active compounds read low 0.979 | locus YJR043C, strain POL32, active compounds read low 1.03 | locus YJR066W, strain TOR1, active compounds read low 0.937 | locus YKL009W, strain mrt4, active compounds read low 1 | locus YKL068W, active compounds read low 1 | locus YKL085W, strain MDH1 (second series), active compounds read low 0.993 | locus YKL085W, strain MDH1, active compounds read low 0.993 | locus YKL160W, strain elf1, active compounds read low 0.985 | locus YKR001C, strain vps1, active compounds read low 0.986 | locus YKR026C, strain gcn3, active compounds read low 0.962 | locus YKR091W, strain srl3, active compounds read low 0.976 | locus YLL001W, strain dnm1, active compounds read low 0.969 | locus YLL026W, active compounds read low 0.981 | locus YLL041C, strain sdh2, active compounds read low 0.981 | locus YLR027C, strain aat2, active compounds read low 0.984 | locus YLR039C, strain RIC1, active compounds read low 1.27 | locus YLR058C, strain SHM2, active compounds read low 0.993 | locus YLR102C, strain apc9, active compounds read low 0.997 | locus YLR113W, strain HOG1, active compounds read low 0.966 | locus YLR221C, strain rsa3, active compounds read low 0.977 | locus YLR258W, strain gsy2, active compounds read low 0.973 | locus YLR262C, strain YPT6 (second series), active compounds read low 1.05 | locus YLR262C, strain YPT6, active compounds read low 1.23 | locus YLR268W, strain sec22, active compounds read low 0.997 | locus YLR320W, strain mms22, active compounds read low 0.946 | locus YLR330W, strain CHS5, active compounds read low 1 | locus YLR342W, strain FKS1 (second series), active compounds read low 0.958 | locus YLR342W, strain FKS1, active compounds read low 0.976 | locus YLR357W, strain rsc2, active compounds read low 1.01 | locus YLR370C, strain arc18, active compounds read low 0.977 | locus YLR371W, strain rom2, active compounds read low 0.993 | locus YLR384C, strain iki3, active compounds read low 0.983 | locus YLR418C, strain cdc73, active compounds read low 0.968 | locus YML016C, strain PPZ1, active compounds read low 0.994 | locus YML032C, strain rad52, active compounds read low 0.996 | locus YML120C, strain ndi1, active compounds read low 0.983 | locus YML124C, strain tub3, active compounds read low 0.982 | locus YMR058W, strain fet3, active compounds read low 0.979 | locus YMR078C, strain ctf18, active compounds read low 0.974 | locus YMR125W, strain sto1, active compounds read low 0.997 | locus YMR129W, active compounds read low 0.991 | locus YMR205C, strain PFK2, active compounds read low 0.963 | locus YMR223W, strain ubp8, active compounds read low 0.98 | locus YMR231W, strain pep5, active compounds read low 0.986 | locus YMR263W, strain SAP30, active compounds read low 0.99 | locus YMR307W, strain GAS1, active compounds read low 1.16 | locus YNL067W, strain RPL9B, active compounds read low 1.02 | locus YNL071W, strain lat1, active compounds read low 0.977 | locus YNL128W, strain TEP1, active compounds read low 1.02 | locus YNL153C, strain GIM3, active compounds read low 1.01 | locus YNL183C, strain NPR1, active compounds read low 0.897 | locus YNL209W, strain ssb2, active compounds read low 0.985 | locus YNL233W, strain BNI4, active compounds read low 0.994 | locus YNL248C, strain rpa49, active compounds read low 0.991 | locus YNL250W, strain rad50, active compounds read low 0.99 | locus YNL271C, strain bni1, active compounds read low 0.989 | locus YNL298W, strain CLA4, active compounds read low 0.981 | locus YNL307C, strain MCK1, active compounds read low 0.982 | locus YNL322C, strain KRE1 (second series), active compounds read low 0.978 | locus YNR049C, strain mso1, active compounds read low 0.983 | locus YNR052C, strain pop2, active compounds read low 0.989 | locus YOL006C, strain TOP1, active compounds read low 0.98 | locus YOL012C, strain htz1 1.46 | locus YOL147C, strain pex11, active compounds read low 0.997 | locus YOR001W, strain rrp6, active compounds read low 0.98 | locus YOR061W, strain CKA2, active compounds read low 0.996 | locus YOR069W, strain VPS5, active compounds read low 0.998 | locus YOR070C, strain gyp1, active compounds read low 0.989 | locus YOR080W, strain dia2, active compounds read low 0.972 | locus YOR083W, strain WHI5, active compounds read low 0.983 | locus YOR106W, strain vam3, active compounds read low 0.982 | locus YOR136W, strain idh2, active compounds read low 0.987 | locus YOR144C, strain elg1, active compounds read low 0.977 | locus YOR184W, strain ser1, active compounds read low 0.985 | locus YOR231W, strain MKK1, active compounds read low 0.98 | locus YOR265W, strain rbl2, active compounds read low 0.983 | locus YOR270C, strain vph1, active compounds read low 0.941 | locus YOR290C, strain snf2, active compounds read low 0.943 | locus YOR316C, strain cot1, active compounds read low 0.984 | locus YPL051W, strain arl3, active compounds read low 0.998 | locus YPL055C, strain LGE1, active compounds read low 1.02 | locus YPL078C, strain atp4, active compounds read low 0.989 | locus YPL106C, strain sse1, active compounds read low 0.958 | locus YPL240C, strain hsp82, active compounds read low 0.965 | locus YPL256C, strain CLN2, active compounds read low 0.98 | locus YPR119W, strain clb2, active compounds read low 0.975 | locus YPR141C, strain kar3, active compounds read low 0.982 | locus YPR163C, strain tif3, active compounds read low 0.992 | locus YPR167C, strain met16, active compounds read low 0.981 | strain wtn01, active compounds read low 0.99
